# Screening data (PubChem BioAssay)
# Compounds with a hit are over-represented: about 2.1% of the library has one in this group of screens.
# Nox1 inh: inhibitors of human NADPH oxidase 1 (Nox1). Q9Y5S8. HT29 cells, luminol chemiluminescence ROS. inhibition, % at 6.7 µM. hit rate 0.81% among 16,000. AID 1792
# Target sequence (Q9Y5S8 whole entry, looked up): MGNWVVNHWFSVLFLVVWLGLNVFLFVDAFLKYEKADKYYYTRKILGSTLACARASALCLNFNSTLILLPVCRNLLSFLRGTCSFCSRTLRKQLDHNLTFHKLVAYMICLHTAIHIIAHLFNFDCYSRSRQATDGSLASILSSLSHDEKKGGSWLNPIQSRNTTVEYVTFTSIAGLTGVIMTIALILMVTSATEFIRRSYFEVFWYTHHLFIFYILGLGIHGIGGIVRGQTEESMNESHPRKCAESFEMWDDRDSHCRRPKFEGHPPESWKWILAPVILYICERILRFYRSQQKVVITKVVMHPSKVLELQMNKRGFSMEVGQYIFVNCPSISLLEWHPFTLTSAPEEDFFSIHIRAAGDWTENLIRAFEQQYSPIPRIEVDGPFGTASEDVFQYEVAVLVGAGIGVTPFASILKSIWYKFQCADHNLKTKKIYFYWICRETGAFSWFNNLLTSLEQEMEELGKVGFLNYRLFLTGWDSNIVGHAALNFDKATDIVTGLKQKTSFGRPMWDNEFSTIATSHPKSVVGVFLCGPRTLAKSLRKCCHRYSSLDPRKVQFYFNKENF
# PME-1 Maybr inh: PME-1 (human) inhibition, Maybridge primary screen; Q9Y570; recombinant PME-1, FP-Rh probe fluorescence polarization; inhibition, % at 9 µM; hit rate 0.5% among 16,000; AID 2291; in the data active = inhibition above about 30%
# Luminol counter: quenches luminol chemiluminescence in Nox1 counter-screen. hit rate 0.4% among 16,000. HRP/luminol/H2O2 chemiluminescence counterscreen. AID 1823. inhibition, % at 6.7 µM; note: reference of the scale not given here
# NOTCH ag: agonists of NOTCH signaling. hit rate 0.4% among 15,000. activation, % at 2.5 µM. NOTCH signaling luciferase reporter cells, luminescence; in the data active = activation above about 2.2%
# An asterisk follows results filed as active; / = no result shown. Cut-off read from the data, not from the text of the source, unless noted: active = inhibition above about 75%; inactive = the rest.
SMILES,Nox1 inh,PME-1 Maybr inh,Luminol counter,NOTCH ag
CC1CC(NC(=S)NCCO)CC(C)(C)C1 (stereo not given),-7.7,-13.7,6.3,1.4
CC1CN(c2ccc(NS(=O)(=O)c3ccccc3)cc2C(=O)O)CC(C)O1 (stereo not given),83.8*,-1.2,40.7,-0.4
Cc1cc(C)c([N+](=O)[O-])c(N)n1,-56.9,-2.8,4.6,-0.7
Nn1c(-c2ccc(Cl)cc2)n[nH]c1=S,19.6,5.1,99.1*,-0.4
COC(=O)c1c(-c2c(Cl)cccc2Cl)noc1C(=O)N/N=C/c1ccc([N+](=O)[O-])s1,40.9,15.7,5.2,-0.2
CN1CCN(c2ccc(NS(=O)(=O)c3cccc(C(F)(F)F)c3)cc2)CC1,93.7*,1.9,66.7,0.2
CC(C)(C)OC(=O)NC1CCN(C(=O)Nc2cc(Cl)cc(Cl)c2)CC1,5.4,-13.6,-5.1,-0.3
O=C(Oc1ccccc1N1CCOCC1)c1cccs1,98.3*,1.0,-1.0,-0.3
NNC(=O)CSc1nc2cccnc2s1,75.9*,7.7,11.6,0.1
CCn1cc(C(=O)O)c(=O)c2cc(Cl)ccc21,0.0,-1.4,2.8,-0.6
Cn1ncc2c(NNC(=O)c3cc(Cl)cc(Cl)c3)ncnc21,28.8,-1.0,-0.4,-4.1
Cn1nc(-c2ccccc2)cc1NC(=O)Nc1cccs1,-38.1,31.7*,26.2,-0.1
FC(F)(F)c1cnc(NCCCNC(=S)Nc2cccnc2)c(Cl)c1,24.6,5.5,-2.8,2.8*
COc1ccc(Oc2ccc([N+](=O)[O-])cc2C2=N/C(=C/N(C)C)C(=O)O2)cc1,-2.1,7.0,-4.6,-0.7
FC(F)(F)c1cccc(Nc2nnc(-c3cccnc3)s2)c1,-38.4,1.4,-0.1,-0.2
Cc1cc(S(=O)(=O)NNc2ncnc3c2cnn3C)c(C)cc1Cl,102.2*,0.4,1.1,0.6
Cc1cc(-c2nc(COc3ccc(Cl)cc3Cl)no2)no1,-36.5,1.5,-4.0,1.1
COc1cc2c(cc1OC)C(C)N(C(=O)c1sc3ccccc3c1Cl)CC2 (stereo not given),-21.0,51.9*,1.6,-5.5
COC(=O)c1ccccc1NC(=S)Nc1ccc(Cl)cn1,17.6,6.4,98.4*,0.1
O=C(Nc1ccc(Cl)cc1)Oc1ccccc1N1CCSCC1,92.1*,-2.3,3.8,-0.4
O=C1/C(=C/c2cccc3ccccc23)Nc2ccccc21,11.7,0.5,12.6,-0.6
CC1(C)c2cc(O)ccc2OC1N1CCOCC1 (stereo not given),85.3*,5.0,96.0*,-0.2
CN(C)c1cc(NNS(=O)(=O)c2cccc(C(F)(F)F)c2)nc(N(C)C)c1C#N,65.7,5.9,80.1*,-0.5
CC(=O)c1csc(Nc2ccc(Cl)cc2)n1,-27.0,5.3,2.8,2.2*
O=C(N/N=C/c1cc(Cl)cc(Cl)c1O)C(=O)Nc1ccc(Cl)c(Cl)c1,-65.8,-82.0,-1.3,4.1*
SMILES,Nox1 inh,PME-1 Maybr inh,Luminol counter,NOTCH ag
COc1ccccc1NS(=O)(=O)c1ccc(Cl)s1,-16.6,32.0*,2.7,/
Nc1nc(NCc2ccco2)n[nH]1,94.4*,6.4,90.2*,-0.2
COc1ccccc1NNC(=O)c1cc(C(C)(C)C)nn1Cc1ccccc1,90.9*,6.6,0.2,-0.1
O=C1ON=C(CSc2ccccc2)/C1=C/c1ccc(Cl)cc1,-47.3,10.7,4.5,-0.2
COCCCNC(=S)Nc1ccc(C)cc1,10.1,0.4,-5.0,0.3
COc1ccc(C(N)=S)cc1[N+](=O)[O-],2.4,3.7,1.3,0.7
COc1ccccc1NS(=O)(=O)c1ccccc1[N+](=O)[O-],-38.9,1.3,1.2,0.1
CCC(=O)N1c2cc(Cl)ccc2-n2c(nn(C(=O)CC)c2=O)N1C(=O)CC,88.5*,0.8,1.8,-0.9
COc1ccc(Br)c(C(=O)/C(C#N)=N/Nc2ccc(F)cc2)c1,39.9,36.8*,-0.4,-0.8
CC(=O)c1cc([N+](=O)[O-])c(Sc2ccc(Cl)cc2)s1,-89.2,3.3,4.4,-1.1
Cc1cc(C(=O)OCC(=O)c2ccc(Cl)cc2)ccc1[N+](=O)[O-],-5.3,0.9,-0.3,-0.4
Cc1cc2c(N)cccc2nn1,45.1,105.6*,5.9,-0.8
N#CCC(=O)NNC(=O)c1ccccc1Cl,-50.3,2.0,-0.1,-0.2
CC(C)(C)OC(=O)N[C@@H](Cc1ccccc1)c1n[nH]c(=S)n1CC1CCCO1 (stereo not given in full),14.2,6.8,97.3*,-0.1
O=C(NCCNc1nccc(C(F)(F)F)n1)C1CC1,4.6,95.5*,-7.5,0.6
O=C(CSc1ccccc1[N+](=O)[O-])NNC(=S)Nc1cccc(C(F)(F)F)c1,-50.2,12.7,2.6,-0.3
CCO/C(C)=N/OC(=O)Nc1ccc(OC(F)(F)F)cc1,-57.2,0.6,-0.6,-0.6
CNC(=O)Cc1csc2ccc(Cl)cc12,-8.7,7.1,-8.5,-0.3
CCOC(=O)C(=CNNc1ccccc1)C(=O)OCC,-19.3,-0.4,6.5,-0.7
Cc1cc(Br)c(NC(=S)NNc2ccccc2)c(Br)c1,99.5*,11.4,6.8,0.0
CC1=C(C(=O)Nc2cc(C(F)(F)F)cc(C(F)(F)F)c2)SCCO1,-6.5,-2.4,-1.5,0.0
C=CCn1c(SCc2n[nH]c(=S)n2C)nnc1-c1ccccc1,4.1,5.6,82.0*,-0.6
N=C(N)SCc1csc2ccccc12,23.7,3.2,-5.8,2.4*
Cc1c(CC(=O)Nc2ccccc2)sc2ccccc12,-18.2,3.5,0.0,-0.7
Cc1ccc([N+](=O)[O-])cc1S(=O)(=O)Nc1cccc(C(F)(F)F)c1,4.2,8.0,0.2,/
SMILES,Nox1 inh,PME-1 Maybr inh,Luminol counter,NOTCH ag
O=C1Nc2ccccc2/C1=C\c1c[nH]c2ccccc12,9.4,34.5*,-16.2,-0.2
Cc1cc(/C=N\NC(=O)CCc2ccc(O)cc2)c2c(C)ccc(C(C)C)cc1-2,-11.1,49.3*,-27.3,0.0
S=c1[nH]nc(-c2cccc3ccccc23)n1-c1cccnc1,23.5,-0.7,88.9*,-0.5
O=S(=O)(Nc1ccc(N2CCCCC2)cc1)c1ccccc1,100.8*,6.0,12.5,-0.2
Cc1ccc(S(=O)(=O)Nc2ccccc2N2CCCCC2)cc1Cl,-15.0,-0.5,9.0,/
COc1cc2c(cc1OC)C(C)N(C(=O)c1sc(-c3cnccn3)nc1C)CC2 (stereo not given),-21.1,9.7,-7.4,0.1
O=[N+]([O-])c1cc(Cl)c(N2CCOCC2)cc1N1CCOCC1,-73.7,-3.6,6.7,6.3*
O=C1N/C(=N/N=C\c2[nH]ncc2Br)SC1c1ccccc1 (stereo not given),-22.6,-5.6,-0.5,0.3
N#Cc1sc2sc(C#N)c(-c3cccs3)c2c1N,-29.7,-3.7,2.6,-0.2
Nc1nc(-c2cccc([N+](=O)[O-])c2)cs1,14.7,7.4,4.0,-0.2
CC1CN(c2ccccc2OC(=O)Nc2ccc(OC(F)(F)F)cc2)CC(C)O1 (stereo not given),101.1*,-12.4,15.0,-0.1
COC(=O)c1ccc(S(=O)(=O)NNC(=O)c2c(O)c3sccc3[nH]c2=O)n1C,-30.5,0.2,78.4*,0.1
Cc1onc(-c2ccccc2)c1C(=O)Oc1ccccc1N1CCOCC1,-19.2,-1.7,1.8,-0.2
O=C(NNc1c([N+](=O)[O-])cc(C(F)(F)F)cc1[N+](=O)[O-])c1ccccc1-n1cccc1,102.4*,-7.9,-9.0,-0.7
Cc1cc(C(=O)CCN2CCC(c3cc(C)sc3C)=N2)c(C)s1,-25.5,1.9,-0.2,-0.2
